The entries come from a sample that favours hits as a whole.
TDP1 cell noCPT: qHTS for Inhibitors of human tyrosyl-DNA phosphodiesterase 1 (TDP1): qHTS in cells in absence of CPT | DT40 Tdp1-/- hTDP1 cells, no CPT, ATP luminescence, 48 h | Potency, µM (doses to about 46.2 µM), inactives show top-dose activity change, negative = growth inhibition, actives largely listed as inhibitors | actives 15% (n = 420,000) | AID 686978, 2013; also: potency is read from the fitted curve at half-maximal effect; nearly all actives have a fitted effect of over 55% in size
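Cells were dispensed at 400 per well, compounds added by pin tool, plates incubated ≥48 hr at 37 °C, then CellTiter-Glo added for 30 min at room temperature before luminescence reading. Line: DT40 Tdp1-/- complemented with hTDP1; camptothecin omitted.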
HT1080 IDH1KD tx: qHTS for induction of synthetic lethality in tumor cells producing 2HG: qHTS for the HT-1080-IDH1KD cell line; HT-1080 IDH1 knockdown viability, ATP luminescence, 48 h; Potency, µM (doses to about 46.1 µM), inactives show at the highest dose activity, negative = toxicity, usual class: cytotoxic; actives 2% (n = 360,000);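 also: potency is read from the fitted curve at half-maximal effect; 0% = DMSO wells and -100% = cell-free medium wells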
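Luminescent ATP read-out (CellTiter-Glo, 10 min at room temperature) after 48 h compound exposure at 37 °C gave viability of IDH1-knockdown HT-1080 cells. Activity was normalised to DMSO and cell-free wells, then fitted as concentration-response curves.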
HT1080NT lethal: qHTS for induction of synthetic lethality in tumor cells producing 2HG: qHTS for the HT-1080-NT fibrosarcoma cell line | HT-1080-NT fibrosarcoma viability, CellTiter-Glo ATP luminescence, 48 h | Potency, µM (titrated, usually from 46.1 µM), for inactives: at the highest dose activity, negative = less viability, hits mostly cytotoxic | actives 1.6% (n = 360,000) | AID 686970, 2013;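 also: NT is the 2HG producing partner of a matched IDH1 knockdown line; potency is read from the fitted curve at half-maximal effect; 0% = DMSO-treated cells and -100% = media-only wells without cells; nearly all actives have a fitted effect of over 55% in size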
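HT-1080-NT; 750 cells/well; 5% FBS RPMI; 48 h compound, 37 degrees C; CellTiter-Glo luminescence; curve fitting and curve-class assignment.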
12-LOX inh: Primary qHTS assay for inhibitors of human arachidonate 12S-lipoxygenase (ALOX12): Round 2; purified 12hLO, xylenol orange hydroperoxide absorbance; Potency, µM (titrated, usually from 108 µM), without a hit: top-dose activity change, negative = inhibition, usual class: inhibitors; actives 1.1% (n = 580,000); also: potency is read from the fitted curve at half-maximal effect
Target sequence (P18054 whole entry, looked up): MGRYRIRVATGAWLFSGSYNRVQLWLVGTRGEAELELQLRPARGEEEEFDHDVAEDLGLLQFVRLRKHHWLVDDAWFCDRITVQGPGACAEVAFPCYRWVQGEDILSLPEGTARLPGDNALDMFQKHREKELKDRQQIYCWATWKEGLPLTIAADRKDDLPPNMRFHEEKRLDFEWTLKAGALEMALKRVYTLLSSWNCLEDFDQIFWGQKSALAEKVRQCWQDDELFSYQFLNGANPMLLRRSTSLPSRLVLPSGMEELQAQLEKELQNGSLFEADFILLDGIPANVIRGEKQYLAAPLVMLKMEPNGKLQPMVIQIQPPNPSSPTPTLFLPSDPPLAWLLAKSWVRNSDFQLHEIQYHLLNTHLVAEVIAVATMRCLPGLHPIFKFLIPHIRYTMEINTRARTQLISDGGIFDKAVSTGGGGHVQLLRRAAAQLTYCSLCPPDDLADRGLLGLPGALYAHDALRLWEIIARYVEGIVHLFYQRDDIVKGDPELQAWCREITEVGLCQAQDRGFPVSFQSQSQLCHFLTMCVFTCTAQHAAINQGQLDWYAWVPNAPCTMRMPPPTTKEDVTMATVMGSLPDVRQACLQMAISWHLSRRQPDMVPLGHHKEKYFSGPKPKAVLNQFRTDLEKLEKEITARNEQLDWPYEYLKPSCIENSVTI
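Purified human 12hLO (150 nM final) in 25 mM Hepes, 0.01% Triton X-100, pH 7.0 was preincubated 15 min at room temperature with compound. Then 40 uM arachidonic acid was added, 30 min. Hydroperoxide was read by Fe-XO absorbance ratio 573/405 nm.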
TDP1 cell CPT: qHTS for Inhibitors of human tyrosyl-DNA phosphodiesterase 1 (TDP1): qHTS in cells in presence of CPT; chicken DT40 Tdp1-/-;hTDP1 cells + 20 nM CPT, ATP luminescence, 48 h; Potency, µM (titrated, usually from 46.2 µM), for inactives: at the top dose activity change, negative = growth inhibition, actives largely listed as inhibitors; actives 12% (n = 420,000); also: potency is read from the fitted curve at half-maximal effect; nearly all actives have a fitted effect of over 55% in size
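Cell growth measured by CellTiter-Glo luminescence after a minimum 48 h, 37 C compound exposure with 20 nM CPT in Tdp1-knockout DT40 cells stably expressing hTDP1, seeded 400/well; qHTS titration format.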
IL1B secr inh: qHTS for Inhibitors of Inflammasome Signaling: IL-1-beta AlphaLISA Primary Screen; THP-1 LPS/ATP IL-1B secretion, AlphaLISA, 16 h; hits give low values; activity change, % at 57.5 µM; actives 4.7% (n = 360,000); AID 743279, 2014; in the data active = activity change below about -50%; inconclusive = mostly about -30% to -49%
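THP-1 cells pretreated 1 hr with compounds (up to 57.5 uM final), then stimulated with LPS (250 ng/mL final) plus ATP (1.25 mM final); secreted IL-1B measured by AlphaLISA after 16 hr, decreased signal indicating inhibition.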
Numbers without * were called inactive; ? = inconclusive; nt = not tested or not shown; [ ] = dose if it differs, or a comment. Unless noted, calls follow the shape of the dose curve; as a rule, active = well fitted curve in the direction sought with a large enough effect; inconclusive = small, poorly fitted or top-dose-only effect, or another doubt; inactive = no such curve, though single readings can be large; an effect the other way counts as inactive or inconclusive. Unless noted, % is scaled to controls: 0 for no effect and ±100 for the full control effect.

SMILES | TDP1 cell noCPT | HT1080 IDH1KD tx | HT1080NT lethal | 12-LOX inh | TDP1 cell CPT | IL1B secr inh
O=C1CCCC/C=C\C[C@H](CC(=O)N(CCO)Cc2ccccc2)C(=O)NC[C@H](c2ccccc2)O1 | ? | -9% | 8% | 0% | ? | -7
Cn1cccc1CN1CCCC2(CNc3ccccc3[S+](=O)([O-])N2)C1 (stereo not drawn) | nt | nt | nt | 21% | nt | nt
O=C(Nc1cc(S(=O)(=O)N2CCOCC2)ccc1-n1cncn1)c1ccc(Cl)cc1 | 29µM* | 17% | -6% | -1% | ? | ?
Cc1cc2c(cc1NC(=O)c1ccc(C(C)(C)C)cc1)n(C)c(=O)c(=O)n2C | 26µM* | nt | nt | -10% | 23µM* | nt
Cc1cccc(-n2nnc(C(=O)NC3CCCCC3)c2N)c1 | nt | nt | nt | -9% | nt | nt
CN(C)c1ccc(/C=C/c2ccnc3ccccc23)cc1 | 16µM* | nt | nt | nt | ? | nt
O=C(Nc1ccc(Cl)c(Cl)c1)Oc1ccc(NC(=O)c2ccco2)cc1 | 26µM* | -24% | -19% | 0% | ? | -88*
COc1ccc(C(=O)NNC(=S)NC(=O)c2cccs2)cc1 | ? | ? | ? | ? | 15µM* | 91
O=C(NC1CCCCCCC1)c1ccccc1C(F)(F)F | nt | nt | nt | 11% | nt | nt
N#Cc1cccc(NC(=O)CCc2cccs2)c1 | nt | nt | nt | 6% | nt | nt
CCOc1cc(C(=O)NCc2ccccc2)ccc1OCC(=O)N1CCOCC1 | 4% | 4% | -7% | -11% | 9% | 0
O=C(CN1CCCCC1)Nc1nc(-c2ccccc2)cs1 | ? | 6% | 0% | nt | 9% | -26
Cc1cccc(N2CCN(C(=O)CS(=O)(=O)c3cccc4nsnc34)CC2)c1C | ? | nt | nt | -7% | 16µM* | nt
O=C(O)CC/C(=N\Nc1ccc(S(=O)(=O)N2CCCC2)cc1[N+](=O)[O-])c1cccs1 | -30% | 33µM* | ? | -5% | -26% | 9
O=C(Nc1ccc(Cl)cn1)c1ccc(Br)c(S(=O)(=O)N2CCCCC2)c1 | ? | 16% | 1% | 14% | 23µM* | -7
COc1cc(NC(=O)CSc2nc3nc(C)c(Cc4ccccc4)c(C)n3n2)cc(OC)c1 | 8.2µM* | nt | nt | -13% | 21µM* | nt
O=S(=O)(Nc1ccc(-c2csc(-c3ccccc3)n2)cc1)c1ccccc1 | 18µM* | ? | ? | -9% | -41% | -102*
CCn1c(SCC(=O)c2ccc(O)c(O)c2)nnc1-c1ccc(C)cc1 | ? | -14% | -12% | ? | 23µM* | 49
O=[N+]([O-])c1ccc(S(=O)(=O)Nc2ccc(-c3csc(-c4ccccc4)n3)cc2)cc1 | nt | nt | nt | 7% | nt | nt
Cc1cccc2nc(CNC(=O)CN3Cc4cc(Cl)ccc4OC(C)C3)cn12 (stereo not drawn) | 5.8µM* | nt | nt | 8% | 4.1µM* | nt
CCCCn1nnc(NC(=S)NC(=O)c2ccc(-c3cccc(Cl)c3Cl)o2)n1 | 23µM* | 1% | -3% | nt | 10µM* | 10
O=C1CCCC2=C1C(c1ccccc1)NC(=S)N2 (stereo not drawn) | -19% | -23% | ? | -10% | 1% | 23
